Assay outcomes: PubChem, Broad Institute
In the library only some 3.2% were active in any assay of this set; here they are far more common.
PGC1a acetyl inh = lowers PGC1a acetylation signal in U2OS cells | inhibition, % at 15.6 µM | AlphaScreen anti-acetyl-lysine; with virally co-expressed GCN5 acetyltransferase | AID 651687 | 350,000 tested, 0.17% active;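 active = every replicate shows inhibition of at least 40%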;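 note: 0% = neutral control wells and 100% = positive control wells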
INS-1E GSIS act = GLuc luminescence reporter in INS-1E cells, primary screen for activators of glucose-dependent secretion of insulin | activation, % at 16.6 µM | 370,000 tested, 0.61% active | AID 743287 | INS-1E GLuc reporter insulin secretion, 2-3 h;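 active = lowest replicate activation of at least 40%, so every replicate reaches that level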;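 note: 0% = median of neutral control wells and 100% = median of IBMX positive control wells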
ERAP1 HTS inh = ERAP1 (human) enzyme inhibition. Q9NZ08. recombinant ERAP1, Leu-AMC fluorescence, 60 min. inhibition, % at 10.7 µM. 340,000 tested, 0.15% active;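 active = mean replicate inhibition of at least 30%, or all replicates individually reaching that 30% level; inactive = mean below 30% and not every replicate reaching it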;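 note: 0% = neutral control wells and 100% = L-leucinethiol positive control wells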
Target sequence (Q9NZ08 whole entry, looked up): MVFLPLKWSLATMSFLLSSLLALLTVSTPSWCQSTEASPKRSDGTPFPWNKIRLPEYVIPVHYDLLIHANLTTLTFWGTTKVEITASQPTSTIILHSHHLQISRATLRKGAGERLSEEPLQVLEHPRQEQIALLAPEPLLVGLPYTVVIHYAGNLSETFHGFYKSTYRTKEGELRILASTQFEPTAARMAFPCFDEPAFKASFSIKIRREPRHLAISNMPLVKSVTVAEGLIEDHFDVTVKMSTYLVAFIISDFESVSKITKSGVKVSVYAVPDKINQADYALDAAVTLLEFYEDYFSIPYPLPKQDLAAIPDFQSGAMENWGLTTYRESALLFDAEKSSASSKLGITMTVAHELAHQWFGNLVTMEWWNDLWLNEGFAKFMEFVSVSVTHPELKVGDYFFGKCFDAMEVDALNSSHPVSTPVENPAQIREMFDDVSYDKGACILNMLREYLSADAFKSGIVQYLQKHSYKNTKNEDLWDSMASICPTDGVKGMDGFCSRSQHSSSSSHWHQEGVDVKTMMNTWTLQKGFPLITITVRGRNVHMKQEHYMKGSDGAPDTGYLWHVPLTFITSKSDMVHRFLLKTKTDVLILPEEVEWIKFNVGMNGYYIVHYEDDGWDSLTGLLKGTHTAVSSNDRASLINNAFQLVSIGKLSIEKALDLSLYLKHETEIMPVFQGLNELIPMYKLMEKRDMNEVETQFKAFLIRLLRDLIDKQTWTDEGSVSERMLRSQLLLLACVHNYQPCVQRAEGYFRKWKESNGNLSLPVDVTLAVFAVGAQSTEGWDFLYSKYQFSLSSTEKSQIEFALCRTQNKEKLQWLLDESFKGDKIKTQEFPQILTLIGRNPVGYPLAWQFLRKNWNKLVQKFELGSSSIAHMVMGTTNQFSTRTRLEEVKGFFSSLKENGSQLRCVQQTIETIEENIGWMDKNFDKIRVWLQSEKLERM
rRNA inh HTS = inhibits bacterial ribosomal RNA function over humanized ribosomes. E. coli WT GFP vs humanized-ribosome RFP mutants, fluorescence, 24 h; hits give low values; DMSO median 0, no signal -100. GFP signal change (wild-type ribosome), % (no concentration beside the values). 350,000 tested, 1.6% active. AID 720706;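 active = significant combined selectivity score with lowered wild-type GFP, culture density cut under 30%, mutant RFP and density less affected; inactive = any of these conditions unmet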
CaV13 FRET inh = Disruptors of the CACNA1D IQ motif to Ca2+-dependent inactivation inhibitor domain association, primary screening, Förster resonance energy transfer in intact living … | HEK cells, CFP/YFP FRET ICDI-IQ, plate reader, 10 min; percent FRET-ratio fall versus neutral wells | inhibition, % at 12.3 µM | 340,000 tested, 0.098% active | AID 743397;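 active = mean replicate inhibition of at least 30% and at least 1% of replicates passing that level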;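 note: 0% = median of the neutral control wells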
DENV2 CPE = protects cells from dengue virus 2 cytopathic effect; DENV2-infected cells, cytopathic effect rescue, plate reader; CPE inhibition, % at 9.99 µM; 350,000 tested, 1.7% active; in the data active = CPE inhibition above about 20%, passing the limit was not always enough; tested in BHK-21 cells;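 note: 0% = median of neutral control wells and 100% = median of positive control wells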
An asterisk follows results filed as active; ? = inconclusive; · = no result shown.

SMILES	PGC1a acetyl inh	INS-1E GSIS act	ERAP1 HTS inh	rRNA inh HTS	CaV13 FRET inh	DENV2 CPE
COc1ccc(CCN2CC(C(=O)NCCc3cn[nH]c3)CCC2=O)cc1 (stereo unspecified)	·	6.6	-1.3	7.2	-5.4	87.6*
CO[C@H]1CN(C)C(=O)c2ccc(NS(=O)(=O)c3ccc(Oc4ccccc4)cc3)cc2OC[C@H](C)NC[C@H]1C	-4.4	-10.5	-0.5	2.6	·	21.8*
CC(=O)C1=C(c2ccccc2)OC(N)=C(C#N)C1c1ccccc1C (stereo unspecified)	·	-6.9	-0.8	-33.4*	-3.1	7.1
CCCCNC(=O)CSc1cc(=O)n(C)c2ccccc12	-4.9	·	·	·	-4.0	·
O=c1c2cc(Br)ccc2[nH]c(=S)n1Cc1ccccn1	·	·	7.0	1.3	-4.3	31.3*
CCCN(C)C[C@@H]1OCCCC[C@@H](C)Oc2ccc(N(C)C)cc2C(=O)N([C@@H](C)CO)C[C@@H]1C	17.7	19.4	-5.8	-0.9	·	-3.4
Cc1ccc2nc(N3CCN(C(=O)CCCC(=O)O)CC3)nc(-c3ccccc3)c2c1	·	57.3*	5.1	-1.5	-6.2	10.9
CC(C)NC(=O)N(C)C[C@@H]1Oc2c(cccc2N(C)C)C(=O)N(C)C[C@H]1C	·	3.7	·	-0.6	·	·
CO[C@H]1CN(C)C(=O)c2cc(NC(=O)Nc3ccccc3)ccc2OC[C@H](C)N(C(C)=O)C[C@H]1C	-12.0	-0.6	4.7	-1.8	·	65.5*
Nc1nc(CSC(=S)N2CCCCC2)nc(Nc2ccccc2)n1	·	-1.3	0.4	-4.5	3.8	1.7
CN(C)C(=O)C[C@@H]1CC[C@@H]2[C@H](COc3ccc(NC(=O)C4CCCCC4)cc3C(=O)N2C)O1	0.0	-1.1	·	3.5	·	27.9*
N#Cc1ccc(-c2ccc(OCC(=O)NN=Cc3ccncc3)cc2)cc1	·	·	-10.9	·	-19.3	29.5*
O=C(NNc1ccc([N+](=O)[O-])cn1)Nc1ccc(N=Nc2ccccc2)cc1	-0.8	-19.6	2.5	-4.1*	-6.5	7.5
O=C(Nc1ccccc1)N[C@H]1CC[C@@H](CCn2cc(-c3ccccc3F)nn2)O[C@@H]1CO	3.3	-6.4	-5.2	-1.9	·	12.8
CN(C)CCCN(C(=O)c1ccco1)c1nc2c(F)cccc2s1	3.3	40.7*	-3.0	1.0	-6.1	1.3
CC(C)NC(=O)Nc1ccc2c(c1)C(=O)N([C@H](C)CO)C[C@@H](C)[C@H](CN(C)C(=O)c1ccccc1)OCCCC[C@H](C)O2	-13.6	6.3	0.8	-0.6	·	?
CO[C@@H]1CC[C@H]2CCN(C)C(=O)[C@@H](C)[C@H](OC)CN(C)C(=O)c3cccc(C#N)c3OC[C@@H]1O2	2.6	-11.6	0.2	0.5	·	-1.9
Cc1cc(C)nc(NS(=O)(=O)c2ccc(NC(=O)Nc3ccccc3)cc2)n1	96.8*	-17.6	-0.4	-6.9	-5.1	12.4
C[C@H]1CN([C@@H](C)CO)C(=O)Cc2cc(NC(=O)Cc3ccccc3)ccc2O[C@H]1CN(C)Cc1ccc2c(c1)OCO2	6.5	-4.3	0.4	-1.6	·	-10.9
COc1ccc(S(=O)(=O)N(C)C[C@@H]2Oc3ccc(NC(=O)Nc4ccc(F)cc4)cc3CC(=O)N([C@H](C)CO)C[C@H]2C)cc1	0.1	2.0	·	0.2	·	0.0
CSc1ccccc1NC(=O)Nc1cccc(Cl)c1	0.8	-45.4	1.1	-27.9*	-6.5	-4.9
CN1CCc2c(sc(NC(=O)Cc3ccccc3)c2C#N)C1	-6.4	·	3.6	5.3	120.5*	-5.2
COCC(=O)N1CC2(CCN(C(C)=O)CC2)c2c([nH]c3cc(OC)ccc23)[C@H]1CO	0.8	1.1	0.1	3.7	·	6.5
O=C(C[C@H]1C[C@H]2c3cc(NC(=O)C4CCOCC4)ccc3O[C@H]2[C@@H](CO)O1)NCc1ccc(Oc2ccccc2)cc1	5.4	19.7	-3.7	-6.0	·	-0.7
CC(=O)c1cccc(NC2c3ccccc3C(=O)N2Cc2ccco2)c1 (stereo unspecified)	2.8	8.1	1.7	-4.6	5.1	-5.2
SMILES	PGC1a acetyl inh	INS-1E GSIS act	ERAP1 HTS inh	rRNA inh HTS	CaV13 FRET inh	DENV2 CPE
CO[C@H]1CN(C)C(=O)c2ccc(NC(=O)c3ccc(Oc4ccccc4)cc3)cc2OC[C@@H](C)NC[C@H]1C	-15.8	-1.1	-0.9	-4.5	·	31.4*
COC(=O)[C@@H](Cc1c[nH]c2ccccc12)NCc1ccc(B(O)O)cc1	7.6	-1.1	0.3	-11.8	-8.6	2.5
CCC(=O)N1C[C@H](C)[C@H](OC)CN(C)C(=O)c2cc(NC(=O)c3ccc(F)cc3)ccc2OC[C@@H]1C	-17.8	-10.6	2.6	-3.1	·	11.2
CO[C@@H]1CN(C)C(=O)c2ccc(NC(=O)Nc3ccc(C(F)(F)F)cc3)cc2OC[C@@H](C)NC[C@@H]1C	-8.9	-14.2	0.0	-59.2	·	-6.5
C[C@H](NC(=O)CCCOc1ccc(Cl)cc1Cl)c1nnc2ccccn12	-0.4	19.9	2.3	0.8	-2.3	41.2*
Cc1ccc(O)c(C2=NOC(O)(C(F)(F)F)C2)c1 (stereo unspecified)	-0.4	52.1*	·	·	-5.6	·
C[C@H]1CN([C@@H](C)CO)C(=O)Cc2cc(NS(=O)(=O)c3ccccc3)ccc2O[C@@H]1CN(C)C(=O)Nc1ccccc1	8.7	20.3	1.0	4.5	·	23.2*
Cn1cc([C@]2(O)C(=O)Nc3ccccc32)c2ccccc21	·	·	1.2	11.4	-10.8	31.3*
CC(C)CC#Cc1ccc([C@H]2[C@@H](CO)N3C(=O)CN(C(=O)CN4CCOCC4)C[C@@H]23)cc1	-0.8	12.0	-0.3	5.4	·	8.2
Cc1ccc(S(=O)(=O)N[C@H]2C=C[C@H](CC(=O)N3CCc4ccccc4C3)O[C@H]2CO)cc1	1.9	-8.4	-2.7	-2.7	·	-8.8
C[C@H](CO)N1C[C@H](C)[C@@H](CN(C)S(=O)(=O)c2cccs2)Oc2c(NS(=O)(=O)c3ccc(Cl)cc3)cccc2C1=O	2.9	5.4	-1.8	-4.6	·	-1.9
CCN1C(=O)[C@@H]2[C@@H]3CN(S(=O)(=O)c4ccc(C)cc4)[C@@H](c4ccccc4F)[C@@H]3C(=O)C[C@@H]2C1=O	2.6	-2.5	6.6	7.8	-4.8	20.8*
Cc1c(C(=O)OCC(=O)N(C)c2ccccc2)oc2ccccc12	·	-10.1	-2.9	-28.1*	-11.2	6.5
Fc1ccc(CCN2CCN=C2Nc2ccccc2)cc1	13.5	·	-0.2	21.9	-4.6	124.4*
CCCNC(=O)Nc1ccc2c(c1)OC[C@H](C)N(CCC(F)(F)F)C[C@H](C)[C@H](OC)CN(C)C2=O	18.1	-5.3	·	0.6	·	-2.5
COc1ccc(-c2c(C)nn3c(N4CCN(Cc5ccccc5)CC4)cc(C)nc23)cc1OC	1.4	-6.0	0.9	-4.5	-4.7	-7.0
